Results filed as inconclusive are left out. The call rests on the fitted dose curve; in most records, active means well fitted curve in either direction with a large enough effect (not every such curve was filed as active); inconclusive means small, poorly fitted or top-dose-only effect, or another doubt; inactive means flat fitted curve, though single readings scatter.
assay: AP1 Signaling Pathway (AID 357); conditions: ME-180 (cervical carcinoma) AP-1-bla reporter, EGF-induced, beta-lactamase ratio, 5 h; series mostly up to 17.2 µM; activity change, negative = inhibition: at the top concentration;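 further: ME-180 reporter cells stimulated with EGF at its EC50 level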
Excerpt: NCGC Assay Overview: Activator protein-1 (AP-1), a transcription factor, plays an important role in tumor genesis by regulating genes involved in cell proliferation, differentiation, apoptosis, and angiogenesis. AP-1 activity is induced by a complex network of signaling pathways that involves extracellular signals, such as growth factors. The AP-1 protein complex formed from c-Fos and c-Jun binding to the AP-1 response element results in transcriptional activation of genes containing such elements within their promoter. Low molecular weight molecules have been discovered and developed to modulate various components of these signaling pathways, for example, MAP kinase inhibitors. However, many points of pathway modulation remain untested due to the lack of chemical probes making this signaling locus of general interest. Using a beta-lactamase reporter-gene under control of the AP-1 response element, a cell-based assay [CellSensor(TM) AP-1-bla ME-180 developed by Invitrogen Corp.] was used to measure EGF-induced signaling. Library compounds were measured for their ability to modulate positively or negatively the action of EC50 EGF on reporter gene activity. Compounds were screened in a titration series in 1536-well format. Positive and negative modulators were identified based on the AC50 values derived from the screening data.
NCGC Assay Protocol Summary: 2500 cells/5uL in Opti-MEM medium containing 0.5% dialyzed FBS, 0.1 mM NEAA, 1 mM sodium pyruvate and 10 mM HEPES was dispensed into 1536-well plates and cells were cultured at 37 degrees Celsius overnight. […] After centrifugation at 1000 rpm for 2 seconds the plates were incubated at 37 degrees Celsius for 5 hours. 1 uL of CCF4-dye mixture was added to each well. After incubated at room temperature for 2.5 hours the plates were measured on an EnVision plate reader at Excitation 405nm, Emission1=460nm and Emission 2=530nm. The %Activity was determined from the ratio of 460nm/530nm.
On the % scale 0 is the no-effect control and ±100 the full control effect.

Activity change, negative = inhibition, inactive:
C1CCN2C[C@@H]3C[C@@H](CN4CCCC[C@H]34)[C@H]2C1 -1.37%
CCN(CC)CCOC(=O)[C@@H](Cc1cccc2ccccc12)C[C@@H]1CCCO1 5.56%
COc1cc2c(cc1OC)-c1cc3ccc(OC)c(OC)c3c[n+]1CC2 8.27%
CNC[C@H](O)[C@H](O)[C@H](O)[C@H](O)CO 8.54%
CCN1CCC[C@@H](OC(=O)C(c2ccccc2)c2ccccc2)C1 1.49%
NC[C@@H]1O[C@H](O[C@@H]2[C@H](O[C@@H]3O[C@H](CO)[C@@H](COC[C@H]4O[C@@H](CN)[C@@H](O)[C@@H](O)[C@@H]4N)[C@@H]3O)[C@@H](O)[C@@H](N)C[C@H]2N)[C@@H](N)[C@H](O)[C@@H]1O 6.54%
CS(=O)(=O)c1ccc([C@H](O)[C@H](CO)NC(=O)C(Cl)Cl)cc1 -0.308%
CCOC(=O)O[C@]1(C(=O)COC(=O)CC)CC[C@@H]2[C@@H]3CCC4=CC(=O)C=C[C@@]4(C)[C@H]3[C@H](O)C[C@]21C 23%
CC1(C)[C@@H](OC(=O)CCC(=O)O)CC[C@@]2(C)[C@H]1CC[C@@]1(C)[C@H]2C(=O)C=C2[C@H]3C[C@](C)(C(=O)O)CC[C@]3(C)CC[C@@]21C 16.5%
CC(=O)OCC(=O)[C@@]1(O)CC[C@@H]2[C@H]3CCC4=CC(=O)C=C[C@]4(C)[C@]3(F)[C@@H](O)C[C@@]21C 0.497%
c1ccc2c(c1)CCC[C@@H]2C1=NCCN1 6.69%
CCC(=O)OCC(=O)[C@@]1(OC(=O)CC)[C@H](C)C[C@@H]2[C@H]3CCC4=CC(=O)C=C[C@]4(C)[C@]3(Cl)[C@@H](O)C[C@@]21C -6.31%
CO/N=C(\C(=O)N[C@@H]1C(=O)N2C(C(=O)O)=C(COC(N)=O)CS[C@@H]12)c1ccco1 4.44%
O[C@@](CCN1CCCC1)(c1ccccc1)C1CCCCC1 8.9%
Nc1nc(=S)c2ncn([C@H]3O[C@@H](CO)[C@@H](O)[C@@H]3O)c2[nH]1 -0.0524%
C[C@@H](C(=O)O)c1ccc(C(=O)c2ccccc2)s1 -1.31%
CN(C/C=C\c1ccccc1)Cc1cccc2ccccc12 -14.2%
CC1=C(C(=O)O)N2C(=O)[C@@H](NC(=O)[C@@H](N)c3ccc(O)cc3)[C@@H]2SC1 1.6%
COc1ccccc1OC[C@H](O)CO 1.8%
CC(=O)O[C@H]1C[C@@]2(C)[C@H](C[C@@H](O)[C@H]3[C@@]4(C)CC[C@@H](O)[C@@H](C)[C@H]4CC[C@@]32C)C1=C(CCC=C(C)C)C(=O)O 1.73%
CCCCC[C@H](O)/C=C\[C@@H]1[C@H](O)CC(=O)[C@@H]1CCCCCCC(=O)O -14.9%
CC(=O)/C(C)=N\O 6.62% [at 38 µM]
CN1CCO[C@H](c2ccccc2)c2ccccc2C1 1.01%
O=C(Nc1ccccc1)OC[C@H](CN1CCCCC1)OC(=O)Nc1ccccc1 3.99%
Cc1ncc([N+](=O)[O-])n1C[C@H](O)CCl 9.27%
CCCCC[C@H](O)/C=C\[C@H]1[C@H](C/C=C\CCCC(=O)O)[C@@H](O)C[C@H]1O (tested in a mixture with another compound) 0.176%
CC[C@@H]1OC(=O)[C@H](C)[C@H](O[C@@H]2C[C@](C)(OC)[C@H](O)[C@H](C)O2)[C@H](C)[C@H](O[C@@H]2O[C@@H](C)C[C@@H](N(C)C)[C@@H]2O)[C@](C)(O)C[C@H](C)C(=NOCOCCOC)[C@H](C)[C@H](O)[C@]1(C)O -2.7%
CO[C@H]1[C@@H](OC(N)=O)[C@H](O)[C@@H](Oc2ccc3c(O)c(NC(=O)c4ccc(O)c(CC=C(C)C)c4)c(=O)oc3c2C)OC1(C)C -8.07%
Cc1cn([C@@H]2C[C@H](N=[N+]=N)[C@H](CO)O2)c(=O)[nH]c1=O 3.86%
CN(C)CCn1nnnc1SCC1=C(C(=O)O)N2C(=O)[C@@H](NC(=O)Cc3csc(N)n3)[C@@H]2SC1 8.2%
CCN[C@@H]1C[C@H](N)[C@H](O[C@H]2OC(CN)=CC[C@H]2N)[C@@H](O)[C@H]1O[C@H]1OC[C@@](C)(O)[C@@H](NC)[C@@H]1O 3.11%
CC(=O)N(C[C@@H](C)C(=O)O)c1c(I)cc(I)c(N)c1I 10.5%
CC1(C)S[C@@H]2[C@H](NC(=O)COc3ccccc3)C(=O)N2[C@H]1C(=O)O (tested in a mixture with another compound) -17.5%
CC(C)(C)NC[C@H](O)COc1cccc2c1CCC(=O)N2 9.83%
CC(=O)S[C@H]1CC2=CC(=O)CC[C@@]2(C)[C@H]2CC[C@@]3(C)[C@H](CC[C@]34CCC(=O)O4)[C@@H]12 21.7%
CC(=O)O[C@H]1C[C@H]2CC[C@@H]3[C@@H](CC[C@]4(C)[C@H](OC(C)=O)[C@H]([N+]5(C)CCCCC5)C[C@@H]34)[C@]2(C)C[C@H]1[N+]1(C)CCCCC1 -1.47%
C[C@@]12CCC(=O)C[C@@H]1CC(=O)[C@H]1[C@H]3CCC[C@]3(C)C(=O)C[C@@H]12 (tested in a mixture with another compound) 8.61%
Nc1c2ccccc2nc2c(O)cccc12 7.38%
C[C@@H]1O[C@H](O[C@@H]2\C=C/C=C\C=C/C=C\C[C@H](C)OC(=O)/C=C\[C@H]3O[C@@H]3C[C@H](O)C[C@]3(O)C[C@@H](O)[C@@H](C(=O)O)[C@H](C2)O3)[C@@H](O)[C@H](N)[C@@H]1O (stereo in doubt) 5.57%
NCC[C@H](O)C(=O)N[C@H]1C[C@@H](N)[C@@H](O[C@H]2O[C@@H](CN)[C@@H](O)[C@@H](O)[C@@H]2O)[C@@H](O)[C@@H]1O[C@H]1O[C@@H](CO)[C@@H](O)[C@@H](N)[C@@H]1O -2.83%
